Rows were chosen to be rich in hits. Some 2.3% of all compounds tested hit in one or more screens of this group.
CHRM1 PAM: human M1 muscarinic receptor positive allosteric modulators, primary screen, CHO-K1 cells, Fluo-8 calcium fluorescence, 1536-well | Muscarinic acetylcholine receptor M1 (Homo sapiens), P11229 | CHO-K1 hM1, ACh EC20; 0% = ACh EC20, 100% = maximal ACh | activation, % at 3 µM | 0.088% of 360,000 active | AID 588819, 2011; in the data active = activation above about 19%, passing the limit was not always enough
Target sequence (P11229 whole entry, looked up): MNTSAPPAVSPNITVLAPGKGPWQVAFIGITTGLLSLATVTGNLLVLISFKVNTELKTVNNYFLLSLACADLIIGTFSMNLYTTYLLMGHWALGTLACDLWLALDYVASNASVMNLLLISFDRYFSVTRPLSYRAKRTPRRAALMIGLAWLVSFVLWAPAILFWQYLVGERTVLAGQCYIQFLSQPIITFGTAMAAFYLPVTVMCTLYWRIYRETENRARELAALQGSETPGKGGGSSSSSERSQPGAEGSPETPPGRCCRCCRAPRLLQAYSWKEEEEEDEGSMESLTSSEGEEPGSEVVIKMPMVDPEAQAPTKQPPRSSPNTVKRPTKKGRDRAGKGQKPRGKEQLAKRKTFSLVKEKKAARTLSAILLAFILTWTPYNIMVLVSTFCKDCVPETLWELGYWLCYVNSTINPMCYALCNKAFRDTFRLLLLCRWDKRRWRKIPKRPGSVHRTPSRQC
M1 antag: human M1 muscarinic receptor antagonists, primary screen, CHO-K1 cells, Fluo-8 calcium fluorescence, 1536-well. CHO-K1 hM1, ACh EC80 antagonist. inhibition, % at 3 µM. 1.3% of 360,000 active. AID 588852, 2011. Muscarinic acetylcholine receptor M1 (Homo sapiens), P11229;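 active = percent inhibition above its own plate's cutoff, namely the mean of that plate's compound wells plus 3 SD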;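 note: peak over basal fluorescence ratio during 140 s after agonist addition; 0% = ACh EC80 plus DMSO and 100% = DMSO alone without agonist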
CHO-K1 Ca PAM: nonselective calcium activators in parental CHO-K1 cells, primary screen, counter-screen for M1 PAM project, cell-based, Fluo-8 calcium fluorescence, full deck, 1536-well | AID 602247, 2012 | activation, % at 3 µM | ATP EC20; 0% at ATP EC20, 100% at ATP max | 0.02% of 360,000 active;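 active = activation above the run cutoff, the mean activation of all test compounds plus 3 SD, cut at about 40% in these data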;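 note: peak over basal fluorescence ratio in a 140 s read after ATP addition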
M1 ag parental: counter-screen for M1 agonists: effect in parental CHO-K1 cells; Fluo-8 calcium fluorescence; scaled to maximal ATP response, vehicle zero; activation, % at 3 µM; 0.48% of 360,000 active; in the data active = activation above about 15%;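 note: untransfected CHO-K1 host cells lacking M1 receptor as counterscreen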
CHO-K1 Ca antag: counter-screen for M1 antagonists: effect in parental CHO-K1 cells; ATP-induced calcium, Fluo-8 fluorescence; inhibition, % at 3 µM; 0.6% of 360,000 active;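 active = inhibition above a per-plate cutoff, the plate's mean sample inhibition plus 3 SD, cut at about 24% in these data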;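 note: 0% = DMSO plus EC80 ATP and 100% = DMSO alone without ATP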
M1 ag: human M1 muscarinic receptor agonists, primary screen, Fluo-8 calcium fluorescence, CHO-K1 cells, HTS. Muscarinic acetylcholine receptor M1 (Homo sapiens), P11229. CHO-K1 hM1, agonist mode; 0% DMSO, 100% acetylcholine EC100. activation, % at 3 µM. 0.33% of 360,000 active;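 active = activation above the run's mean compound activation plus 3 SD, cut at about 16% in these data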;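 note: peak over basal fluorescence ratio within a 140 s kinetic read after compound addition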
* = called active by the depositor.

SMILES | CHRM1 PAM | M1 antag | CHO-K1 Ca PAM | M1 ag parental | CHO-K1 Ca antag | M1 ag
CC(C)N1CCCC(C)(C(=O)Nc2cccc(Oc3ccccc3)c2)C1 (centres undefined) | -20 | 36* | 14 | 0 | -14 | -10
Cc1c(C(=O)N2CCN(c3ccccc3)CC2)sc2ncnc(N3CCN(c4ccccn4)CC3)c12 | 3 | -3 | 1 | 3 | -13 | -3
O=C(Nc1cccnc1)c1ccc(Oc2ccccc2)cc1 | 2 | -7 | 7 | 1 | -8 | -3
CCN1CCN(CCc2nc3cc(NC(=O)COc4ccc(Cl)cc4)ccc3n2C)CC1 | 5 | -10 | 16 | 2 | -15 | -7
COc1ccc(CCNc2ncnc3sccc23)cc1OC | -14 | 40* | -5 | 17* | 34* | 0
CCOC(=O)c1c(C)n(C)c2cc(-c3cccc(C(F)(F)F)c3)c(O)cc12 | -7 | 13 | -14 | -1 | 27* | -3
CCC(C(=O)Nc1ccc(C)cc1)c1ccccc1 (centres undefined) | -2 | 8 | 8 | 1 | -8 | -3
COC(=O)c1ccc(CSc2ncnc3ccccc23)o1 | 0 | 2 | -6 | 0 | 25* | -5
CCOC(=O)C1CCCN(C/C(O)=C(\C#N)c2nc(-c3ccccc3)cs2)C1 (centres undefined) | -24 | 22 | 25 | 2 | -23 | 56*
CN(C)C(CNC(=O)c1ccc(NC(=O)CC#N)cc1)c1ccccc1 (centres undefined) | -20 | 30* | -5 | 0 | -5 | -8
CC(=O)Cc1nsc(NC(=O)c2cn(-c3ccccc3)nc2-c2ccc(Br)cc2)n1 | 13 | -12 | -5 | 0 | 25* | -3
Cc1cc(OCC(=O)Nc2ccncc2)cc(C)c1Br | -11 | 7 | -5 | 10 | 25* | 10
COc1ccc(/C=C2\SC(=O)NC2=S)cc1OC | -9 | 15 | 12 | 21* | 11 | 7
CCOc1ccccc1NC(=S)N1CCN(c2cccc(OC)c2)CC1 | 7 | -10 | 7 | 17* | 4 | 1
Cc1ccc(S(=O)(=O)N2CCC(C(=O)O)CC2)cc1C(=O)O | 3 | -21 | 13 | 0 | 2 | 0
COc1ccccc1CCNC(C)CCc1ccc(O)cc1 (centres undefined) | -12 | 11 | 15 | 1 | -8 | -8
CCOc1ccccc1C(C(=O)NC1CCCCC1)N(C(=O)c1csnn1)C1CC1 (centres undefined) | 21 | -12 | 3 | 0 | -13 | 0
CC(C)(C)c1cc(CCC(=O)N2CCC2)cc(C(C)(C)C)c1O | 8 | -11 | 5 | 0 | -14 | -4
CCOC(=O)c1cc(C(=O)c2cc(F)ccc2O)coc1=N | 8 | -12 | 13 | 2 | -7 | -2
CN(C)CCCNc1ncnc2scc(-c3ccccc3)c12 | -24 | 48* | 14 | 0 | -14 | -7
O=C(NC(c1ccccc1)c1cnccn1)C1CCN(CCCOc2ccccc2)CC1 (centres undefined) | -7 | 11 | -12 | 0 | 0 | -9
Cc1ccccc1NC(=O)CNC(=O)c1ccc(C(F)(F)F)cc1 | 2 | 1 | -12 | 0 | 3 | 6
CN(c1cccc(NC(=O)c2ccc(N(C)S(=O)(=O)c3ccccc3)cc2)c1)S(C)(=O)=O | -35 | 28* | -12 | 16* | 24* | -5
CC1=C2C3OC(=O)C(C)C3CCC2(C)C=C(Cl)C1=O (centres undefined) | 14 | -16 | 17 | 1 | -14 | 3
